Inconclusive results are not listed. Activity calls are given as the source filed them. Unless noted, calls come from the whole dose curve; as a rule, active = well fitted curve in the direction sought with a large enough effect; inconclusive = small, poorly fitted or top-dose-only effect, or another doubt; inactive = no such curve, though single readings can be large; an effect the other way counts as inactive or inconclusive.
Columns and labels:
[1] = qHTS assay for measurement of the activity of small molecule inhibitors on Zika virus induced Caspase-3 activity in human iPSC derived neural progenitor cells (hNPCs) (AID 1224857); note: nearly all actives have a fitted effect of over 65% in size
Procedure, shortened: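 Percent inhibition of virus-induced caspase-3/7 luminescence (Caspase-Glo), scaled between uninfected cells and Zika-infected cells. hNPCs received compound 1 hr before ZIKV at 2 FFU/cell, with 6 hours infection at 37 C.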

[2] = qHTS assay for measurement of the activity of small molecule inhibitors on Zika virus induced Caspase-3 activity in human astrocytoma cells (AID 1224859)
Procedure, shortened: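 Luminescent caspase-3/7 read-out (30 min reagent, room temperature) in human SNB-19 cells infected 6 h with ZIKV (2 FFU/cell) after 1 h compound pre-incubation; Data were normalised to uninfected and infected wells.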

[3] = qHTS assay to identify small molecule inhibitors of chordoma cells - UCH-2 (AID 1259356)
[4] = P-glycoprotein substrates identified in KB-8-5-11 adenocarcinoma cell line, qHTS therapeutic library screen (AID 1346987); note: nearly all actives have a fitted effect of over 65% in size; note: potency is the fitted concentration of half-maximal effect
Procedure, shortened: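 KB-8-5-11: colchicine-selected sub-line of KB-3-1 over-expressing P-gp; assay medium lacked colchicine. 72 h drug exposure at 37 degree C, CellTiter-Glo.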

[5] = NS1 protein of Zika virus - qHTS assay to identify small molecule inhibitors in human HEK 293 cells (AID 1347053); note: nearly all actives have a fitted effect of over 55% in size; note: potency is the fitted concentration of half-maximal effect
Procedure, shortened: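 Following 20 h seeding, HEK 293 cells took compound, then 1 h later ZIKV MR766 (MOI = 0.5). Incubation ran 24 h at 37 C before TR-FRET detection of NS1; a drop in signal indicates inhibition.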

[6] = qHTS profiling of the MIPE4 collection as inhibitors of Plasmodium falciparum (DD2) proliferation (AID 743345; call rule not given here); details: P. falciparum Dd2 in erythrocytes, SYBR Green DNA, 72 h; at 28.5 µM (top of the series) unless noted
Procedure, shortened: (§1)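 Erythrocytes infected with P. falciparum (0.3% parasitemia, 2.5% hematocrit) incubated with compounds 72 h at 37 C, 5% CO2. Lysis with saponin/Triton buffer containing SYBR Green I, overnight at room temperature in the dark; DNA fluorescence (485/535 nm) normalised to 0.29 uM artemisinin and DMSO.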

[7] = qHTS profiling of the MIPE4 collection as inhibitors of Plasmodium falciparum (DD2) proliferation (Rep 2) (AID 743346; call rule not given here); details: P. falciparum Dd2 in erythrocytes, SYBR Green DNA, 72 h; at 28.5 µM (top of the series) unless noted
Procedure, shortened: as §1

[8] = qHTS profiling of the MIPE4 collection as inhibitors of Plasmodium falciparum (HB3) proliferation (AID 743347; call rule not given here); details: P. falciparum HB3 in erythrocytes, SYBR Green DNA, 72 h; at 28.5 µM (top of the series) unless noted
Procedure, shortened: as §1

[9] = target: Atrial natriuretic peptide receptor 1 (Homo sapiens) (UniProt P16066); experiment: Natriuretic polypeptide receptor (hNpr1) antagonism - Pilot screen (AID 1347049; calls by dose curve;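 note: agonist-evoked cGMP luminescence read 20 min after hNppA addition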)
Procedure, shortened: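 Readout is cGMP-driven firefly luciferase luminescence in HEK293 cells carrying hNpr1 and a PDE5-domain GloSensor, read before and 20 min after 0.1 nM hNppA stimulation. Cells had 2% substrate reagent for 2 h and test compound for 30 min.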

[10] = target: Atrial natriuretic peptide receptor 2 (Homo sapiens) (UniProt P20594); experiment: Natriuretic polypeptide receptor (hNpr2) antagonism - Pilot subtype selectivity assay (AID 1347050; calls by dose curve)
Procedure, shortened: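 Pilot selectivity screen against hNpr2: HEK293 cGMP-sensor cells are treated with LOPAC1280 compounds, then with hNppC peptide at 1 nM final. The cGMP-driven luminescence change over 20 min at room temperature is the read-out.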

[11] = target: Tyrosine-protein phosphatase non-receptor type substrate 1 (Homo sapiens) + Leukocyte surface antigen CD47 (Homo sapiens) (UniProt P78324+Q08722); experiment: CD47-SIRPalpha protein protein interaction - LANCE assay qHTS validation (AID 1347057; active = well fitted curve in the direction sought with a large enough effect in the signal ratio, with a control signal flat, not every such curve was filed as active; the % refers to the signal ratio)
Procedure, shortened: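 First, His-tagged CD47 and Eu-labelled anti-His antibody met the compound for 30 min; next, site-specifically biotinylated SIRPalpha was added for 30 min; finally streptavidin-APC was added before reading the TR-FRET ratio.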

[12] = Identifying Small Molecule Inhibitors of Pancreatic Cancer Stem Cells (A2780, Spheroid) (AID 1259357); details: A2780 spheroid viability;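 note: spheroids pre-formed over 14 days in stem cell medium on hydrogel; potency is the fitted concentration of half-maximal effect; compound exposure lasted 48 h before the ATP luminescence read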
Procedure, shortened: (§2)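 Pre-formed 14-day tumor spheroids or adherent cells dosed and incubated 48 h, 37C, 5% CO2. Viability assessed by CellTiter-Glo.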

[13] = Identifying Small Molecule Inhibitors of Pancreatic Cancer Stem Cells (SN12C, Adherent) (AID 1259358); details: viability/growth inhibition;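 note: potency is the fitted concentration of half-maximal effect; cell survival measured after 48 h of compound exposure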
Procedure, shortened: as §2

[14] = Identifying Small Molecule Inhibitors of Pancreatic Cancer Stem Cells (Panc1, Spheroid) (AID 1259359); details: Panc1 spheroid cancer stem cell viability;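 note: potency is the fitted concentration of half-maximal effect; compound exposure lasted 48 h before reading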
Procedure, shortened: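 Endpoint: ATP-based luminescence, 48 h drug exposure. Bortezomib at 9.2 uM final as full-kill control; DMSO vehicle as negative control; activity normalized between vehicle and cell-free wells.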

Atrial natriuretic peptide receptor 1 (Homo sapiens), sequence (P16066 whole entry, looked up): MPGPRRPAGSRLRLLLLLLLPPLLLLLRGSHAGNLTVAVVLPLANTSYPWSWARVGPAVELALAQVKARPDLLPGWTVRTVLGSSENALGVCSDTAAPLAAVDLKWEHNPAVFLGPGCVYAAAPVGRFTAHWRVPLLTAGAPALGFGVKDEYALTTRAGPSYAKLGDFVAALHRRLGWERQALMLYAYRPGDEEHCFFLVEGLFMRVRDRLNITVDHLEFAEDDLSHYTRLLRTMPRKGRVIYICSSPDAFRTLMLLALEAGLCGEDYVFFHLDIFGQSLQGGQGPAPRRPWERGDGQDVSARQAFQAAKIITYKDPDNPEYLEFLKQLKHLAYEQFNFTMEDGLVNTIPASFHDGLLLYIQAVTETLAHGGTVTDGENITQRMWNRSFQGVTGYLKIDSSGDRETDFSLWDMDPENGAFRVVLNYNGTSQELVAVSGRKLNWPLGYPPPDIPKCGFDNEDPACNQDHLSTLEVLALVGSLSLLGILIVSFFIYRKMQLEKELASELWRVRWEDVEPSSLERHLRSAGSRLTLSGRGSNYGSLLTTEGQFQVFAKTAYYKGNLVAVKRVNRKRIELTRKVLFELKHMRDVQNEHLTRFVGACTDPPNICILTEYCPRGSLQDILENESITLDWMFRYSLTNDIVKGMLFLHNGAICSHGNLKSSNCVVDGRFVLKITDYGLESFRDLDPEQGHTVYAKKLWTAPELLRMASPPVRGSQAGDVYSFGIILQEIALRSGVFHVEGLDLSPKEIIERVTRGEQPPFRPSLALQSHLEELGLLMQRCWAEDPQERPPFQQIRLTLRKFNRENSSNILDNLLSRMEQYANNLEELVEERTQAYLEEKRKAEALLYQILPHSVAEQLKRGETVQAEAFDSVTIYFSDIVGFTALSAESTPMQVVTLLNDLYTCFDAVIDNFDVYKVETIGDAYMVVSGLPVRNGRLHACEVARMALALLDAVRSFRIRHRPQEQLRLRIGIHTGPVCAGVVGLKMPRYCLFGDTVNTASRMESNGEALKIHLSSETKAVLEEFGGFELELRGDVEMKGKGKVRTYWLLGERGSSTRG
Atrial natriuretic peptide receptor 2 (Homo sapiens), sequence (P20594 whole entry, looked up): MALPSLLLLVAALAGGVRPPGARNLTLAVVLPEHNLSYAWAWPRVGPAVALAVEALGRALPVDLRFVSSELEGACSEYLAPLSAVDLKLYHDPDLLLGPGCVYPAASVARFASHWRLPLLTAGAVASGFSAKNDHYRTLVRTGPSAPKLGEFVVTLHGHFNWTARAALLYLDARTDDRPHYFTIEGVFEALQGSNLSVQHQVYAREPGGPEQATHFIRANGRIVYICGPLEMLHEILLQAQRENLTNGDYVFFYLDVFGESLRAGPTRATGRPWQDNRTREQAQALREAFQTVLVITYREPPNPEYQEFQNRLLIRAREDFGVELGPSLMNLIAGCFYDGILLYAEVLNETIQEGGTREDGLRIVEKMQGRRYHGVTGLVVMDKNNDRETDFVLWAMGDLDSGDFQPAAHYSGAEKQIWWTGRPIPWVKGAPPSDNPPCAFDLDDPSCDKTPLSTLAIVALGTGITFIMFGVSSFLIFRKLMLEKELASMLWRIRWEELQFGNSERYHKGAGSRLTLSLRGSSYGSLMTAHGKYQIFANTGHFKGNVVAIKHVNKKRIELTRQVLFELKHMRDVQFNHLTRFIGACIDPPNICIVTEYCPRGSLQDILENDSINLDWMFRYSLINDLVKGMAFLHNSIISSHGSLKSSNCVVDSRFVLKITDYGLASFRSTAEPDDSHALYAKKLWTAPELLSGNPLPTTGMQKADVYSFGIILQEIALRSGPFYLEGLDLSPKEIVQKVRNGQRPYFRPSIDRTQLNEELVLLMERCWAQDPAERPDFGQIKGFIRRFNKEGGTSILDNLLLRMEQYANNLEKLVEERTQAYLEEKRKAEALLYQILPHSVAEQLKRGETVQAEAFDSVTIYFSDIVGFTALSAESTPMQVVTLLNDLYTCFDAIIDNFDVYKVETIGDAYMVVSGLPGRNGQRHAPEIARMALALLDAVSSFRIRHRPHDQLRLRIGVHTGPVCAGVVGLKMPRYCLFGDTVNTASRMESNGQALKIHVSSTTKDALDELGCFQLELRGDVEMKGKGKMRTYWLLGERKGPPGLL
Tyrosine-protein phosphatase non-receptor type substrate 1 (Homo sapiens) + Leukocyte surface antigen CD47 (Homo sapiens), sequence (P78324 whole entry, looked up): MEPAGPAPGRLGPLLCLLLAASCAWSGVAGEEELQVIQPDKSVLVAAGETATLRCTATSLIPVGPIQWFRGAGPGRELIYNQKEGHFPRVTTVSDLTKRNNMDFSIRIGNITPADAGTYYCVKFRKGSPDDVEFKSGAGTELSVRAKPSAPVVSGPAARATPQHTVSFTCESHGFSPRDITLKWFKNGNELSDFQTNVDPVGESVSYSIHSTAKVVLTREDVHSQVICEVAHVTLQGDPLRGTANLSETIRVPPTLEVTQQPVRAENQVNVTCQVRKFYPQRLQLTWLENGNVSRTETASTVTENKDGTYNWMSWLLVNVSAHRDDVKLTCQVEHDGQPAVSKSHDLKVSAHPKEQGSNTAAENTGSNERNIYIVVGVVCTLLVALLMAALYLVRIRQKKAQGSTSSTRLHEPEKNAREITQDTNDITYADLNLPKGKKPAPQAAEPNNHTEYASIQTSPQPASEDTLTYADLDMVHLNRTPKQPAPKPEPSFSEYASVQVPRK
Tyrosine-protein phosphatase non-receptor type substrate 1 (Homo sapiens) + Leukocyte surface antigen CD47 (Homo sapiens), sequence (Q08722 whole entry, looked up): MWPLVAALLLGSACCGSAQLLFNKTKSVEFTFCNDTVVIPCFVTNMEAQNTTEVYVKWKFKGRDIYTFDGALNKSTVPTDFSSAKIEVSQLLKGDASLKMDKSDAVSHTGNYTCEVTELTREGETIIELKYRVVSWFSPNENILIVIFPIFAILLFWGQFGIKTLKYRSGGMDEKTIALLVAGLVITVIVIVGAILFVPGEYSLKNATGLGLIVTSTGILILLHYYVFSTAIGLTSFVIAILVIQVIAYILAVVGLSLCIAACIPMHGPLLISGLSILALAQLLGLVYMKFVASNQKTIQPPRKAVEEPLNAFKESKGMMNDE

CC(=O)OCC(=O)[C@@]12N=C(C)O[C@@H]1C[C@H]1[C@@H]3CCC4=CC(=O)C=C[C@]4(C)[C@H]3[C@@H](O)C[C@@]12C
inactive: outcome [1] | outcome [2] | Potency [3] | Potency [4] | Potency [5]

COc1c2occc2c(OC)c2c(=O)cc(C)oc12
inactive: outcome [1] | outcome [2] | Potency [3] | Potency [4] | Potency [5]

C[C@H](CCC(=O)O)[C@H]1CC[C@H]2[C@@H]3C(=O)C[C@@H]4CC(=O)CC[C@]4(C)[C@H]3CC(=O)[C@]12C
inactive: outcome [1] | outcome [2] | Potency [3] | Potency [4] | Potency [5]

COc1cc(OC)cc(OC)c1
inactive: outcome [1] | outcome [2] | Potency [3] | Potency [4] | Potency [5]

CCCC(=O)O[C@]1(C(=O)CO)CC[C@H]2[C@@H]3CCC4=CC(=O)CC[C@]4(C)[C@H]3[C@@H](O)C[C@@]21C
inactive: outcome [1] | outcome [2] | Potency [3] | Potency [4] | Potency [5]

Cc1c(C(C)C)c(=O)n(-c2ccccc2)n1C
inactive: outcome [1] | outcome [2] | Potency [3] | Potency [4] | Potency [5]

C[C@@H]1C[C@H]2[C@@H]3C[C@H](F)C4=CC(=O)C(Cl)=C[C@]4(C)[C@@]3(F)[C@@H](O)C[C@]2(C)[C@@]1(O)C(=O)CO
inactive: outcome [1] | outcome [2] | Potency [3] | Potency [4] | Potency [5]

CN1CCN(C(c2ccccc2)c2ccccc2)CC1
inactive: outcome [1] | outcome [2] | Potency [3] | Potency [4] | Potency [5]

COCc1c(C(C)C)nc(C(C)C)c(/C=C/[C@@H](O)C[C@@H](O)CC(=O)O)c1-c1ccc(F)cc1
inactive: outcome [1] | outcome [2] | Potency [3] | Potency [5]
active: Potency [4] 731 nM

CC[N+](CC)(CCNC(=O)C(=O)NCC[N+](CC)(CC)Cc1ccccc1Cl)Cc1ccccc1Cl
inactive: outcome [1] | outcome [2] | Potency [3] | Potency [4] | Potency [5]

C=C1C[C@H]2[C@@H]3C=C(C)C4=CC(=O)CC[C@]4(C)[C@H]3CC[C@]2(C)[C@@]1(OC(C)=O)C(C)=O
active: Potency [4] 14600 nM
inactive: outcome [1] | outcome [2] | Potency [3] | Potency [5]

CCC(=O)c1c(O)cc(O)cc1O
inactive: outcome [1] | outcome [2] | Potency [3] | Potency [4] | Potency [5]

CN=C(NC#N)Nc1ccc(C2=NNC(=O)CC2C)cc1 (stereo not drawn)
inactive: outcome [1] | outcome [2] | Potency [3] | Potency [4] | Potency [5]

CCCCC(=O)O[C@]1(C(=O)CO)CC[C@H]2[C@@H]3CCC4=CC(=O)CC[C@]4(C)[C@H]3[C@@H](O)C[C@@]21C
inactive: outcome [1] | outcome [2] | Potency [3] | Potency [4] | Potency [5]

COc1ccc(CN2CCN(C(c3ccc(F)cc3)c3ccc(F)cc3)CC2)c(OC)c1OC
8.3%: parasite growth remaining, % of DMSO control (lower = more inhibition) [6]
26.6%: parasite growth, % of control (lower = inhibition) [7]
6.18%: growth, % of control [8]

COC(=O)[C@H]1[C@H]2C[C@H]3c4[nH]c5ccccc5c4CCN3C[C@H]2CC[C@@H]1O
inactive: outcome [9] | outcome [10]

CNCCC=C1c2ccccc2CCc2ccccc21
inactive: outcome [1] | outcome [2] | outcome [9] | Potency [5] | outcome [11]
active: Potency [4] 20600 nM

Nc1ccn([C@@H]2O[C@H](CO)[C@@H](O)C2(F)F)c(=O)n1
inactive: outcome [1] | outcome [2]
active: Potency [12] 481 nM | Potency [13] 54 nM | Potency [14] 17.1 nM | Potency [5] 3160 nM

Oc1ccc(Cl)cc1Sc1cc(Cl)ccc1O
inactive: outcome [1] | outcome [2] | Potency [5]

CC(C)=CCC1C(=O)N(c2ccccc2)N(c2ccccc2)C1=O
inactive: outcome [1] | outcome [2] | Potency [3] | Potency [5]

O=C1c2ccccc2C(=O)C1c1ccccc1
inactive: outcome [1] | outcome [2] | Potency [4] | Potency [5]

Cc1cc(=O)n(-c2ccccc2)n1C
inactive: outcome [1] | outcome [2] | Potency [4] | Potency [5]

Cc1c(N(C)CS(=O)(=O)O)c(=O)n(-c2ccccc2)n1C
inactive: outcome [1] | outcome [2] | Potency [4] | Potency [5]

CC(C)(CO)[C@@H](O)C(=O)NCCCO
inactive: outcome [1] | outcome [2] | Potency [3] | Potency [5]

CC(C)(C)CC(C)(C)c1ccc(O)c(Cc2ccc(Cl)cc2Cl)c1
active: Potency [4] 23100 nM
inactive: outcome [1] | outcome [2] | Potency [5]

Cc1cc2c(cc1CC(=O)c1sccc1S(=O)(=O)Nc1onc(C)c1Cl)OCO2
inactive: outcome [1] | outcome [2] | Potency [4] | Potency [5]

Source: PubChem BioAssay (NCATS)
